Compound activity: PubChem, National Center for Advancing Translational Sciences (NCATS)
Only some compounds are listed: those with a hit (about 9.3% of all), similar ones and a draw of the others.
SMN2 splice up – SMN2 splice variant enhancement; actives 2.8% (n = 210,000); AID 1458; HEK293 SMN2-luciferase splicing reporter, luminescence, 30-36 h; Potency, µM (top dose mostly 46.1 µM), hits mostly activators; note: nearly all actives have a fitted effect of over 55% in size
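HEK293 cells carry an SMN2 minigene-luciferase reporter in which exon 7 inclusion puts luciferase in frame. Cells were seeded at 2000 cells/well, attached for 10-12 hours, then exposed to compounds for 30-36 hours at 37C before ONE-Glo luminescence.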
NPC1 promoter act – activators of NPC1 promoter | Huh7 NPC1 promoter luciferase reporter, 24 h | Potency, µM (series often up to 9.22 µM), hits mostly activators | actives 2.4% (n = 320,000) | AID 485313; note: nearly all actives have a fitted effect of over 60% in size
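Cells: Huh7 expressing luciferase under the NPC1 promoter, 1500/well. Seeded 2 h, compound added, incubated 24 h at 37 °C. Luciferase reagent, 10 min ambient, then luminescence.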
ELG1 genotoxic – inducers of genotoxicity in HEK293T ELG1-luciferase cells; HEK293T ELG1-luciferase reporter, luminescence, 16 h; Potency, µM (doses to about 46 µM), actives largely listed as activators; actives 1.3% (n = 330,000); note: nearly all actives have a fitted effect of over 60% in size
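HEK293T cells expressing luciferase-tagged ELG1 were exposed to compound or DMSO vehicle for 16 hr at 37 °C and 5% CO2. Luciferase activity was then measured with ONE-Glo after 30 min at room temperature.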
Rab9 prom act – activators of Rab9 promoter; Huh7 Rab9 promoter-luciferase reporter, luminescence, 24 h; Potency, µM (series often up to 9.22 µM), hits mostly activators; actives 2.8% (n = 320,000); note: nearly all actives have a fitted effect of over 60% in size
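Huh7 reporter line, Rab9 promoter upstream of luciferase. Compound exposure 24 h at 37 °C in reduced-serum medium with 10% FBS. Read-out: luminescence.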
ELG1 DNA repair – inhibitors of ELG1-dependent DNA repair in HEK293T cells; HEK293T ELG1-luciferase reporter, luminescence, 16 h; DNA damage induced by 5-fluorouridine; Potency, µM (series often up to 46.1 µM), hits mostly inhibitors; actives 2.3% (n = 330,000); AID 504467; note: nearly all actives have a fitted effect of over 55% in size
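DMSO vehicle served as the neutral condition. Each well held 2,000 cells given 5-fluorouridine plus compound; after 16 hr at 37 °C/5% CO2, ONE-Glo was added and luciferase measured 30 min later.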
FLuc counter – inhibits or activates purified firefly luciferase, miR-21 counter-screen; P08659; purified FLuc, Km substrates, luminescence inhibition; Potency, µM (top dose mostly 57.5 µM), actives largely listed as inhibitors; actives 6.9% (n = 360,000); AID 588342; note: nearly all actives have a fitted effect of over 55% in size
Target sequence (P08659 whole entry, looked up): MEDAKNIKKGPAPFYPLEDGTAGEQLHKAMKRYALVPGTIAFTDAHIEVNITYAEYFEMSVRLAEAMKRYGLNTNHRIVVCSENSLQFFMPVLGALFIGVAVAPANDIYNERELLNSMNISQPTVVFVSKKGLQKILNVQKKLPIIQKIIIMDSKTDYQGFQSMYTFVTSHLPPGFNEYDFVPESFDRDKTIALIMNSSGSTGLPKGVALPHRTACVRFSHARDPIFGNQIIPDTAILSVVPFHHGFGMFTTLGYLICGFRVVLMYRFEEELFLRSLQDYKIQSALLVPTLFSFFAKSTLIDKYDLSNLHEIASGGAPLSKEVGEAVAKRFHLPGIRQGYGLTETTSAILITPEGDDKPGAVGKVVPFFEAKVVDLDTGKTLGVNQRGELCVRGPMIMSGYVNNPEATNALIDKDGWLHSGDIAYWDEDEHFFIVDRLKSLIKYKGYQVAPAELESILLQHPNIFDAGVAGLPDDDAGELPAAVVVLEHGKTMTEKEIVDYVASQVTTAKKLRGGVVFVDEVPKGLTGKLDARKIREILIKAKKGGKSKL
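Purified P. pyralis luciferase, 10 nM final, with Km-level 10 uM D-luciferin and 10 uM ATP in 50 mM Tris acetate pH 7.5, 10 mM Mg acetate, 0.01% Tween-20, 0.05% BSA; 6-point qHTS titration about 60 µM downward; luminescence read.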
Numbers stand for hits; - = inactive; ? = inconclusive; . = no result given; [ ] = dose if it differs, or a comment. Calls come from the whole dose curve; as a rule, active = well fitted curve in the direction sought with a large enough effect; inconclusive = small, poorly fitted or top-dose-only effect, or another doubt; inactive = no such curve, though single readings can be large; an effect the other way counts as inactive or inconclusive.

SMILES	SMN2 splice up	NPC1 promoter act	ELG1 genotoxic	Rab9 prom act	ELG1 DNA repair	FLuc counter
Cc1ccc(/C=C/C(=O)Nc2cccc3cccnc23)o1	-	-	-	-	?	17µM
O=[N+]([O-])c1ccc(O)c(/C=N/NC2=NS(=O)(=O)c3ccccc32)c1	-	-	-	-	?	8.49µM
CC1=C/C(=N\NC(=S)NCc2ccccc2)CC1	?	-	-	-	-	-
O=C(NC12CC3CC(CC(C3)C1)C2)c1cccc(OC(F)F)c1	.	-	-	-[1.84 µM]	?	15µM
O=C(N/N=C/c1ccc2nccnc2c1)c1ccccc1O	.	?	-	?	?	0.27µM
COc1cccc(OC)c1C(=O)Oc1ccc2c(c1)O/C(=C\c1ccncc1)C2=O	-	-	-	-	23µM	-
Cc1cccc2nc(COc3ccc4ccccc4c3Br)cn12	.	3.5µM	?	3.2µM	?	2.4µM
COc1ccc(NC(=O)CSc2ccc(-c3cccs3)nn2)cc1	.	.	.	.	.	-
CCC(C(=O)N1CCN(c2cc(Cl)ccc2C)CC1)n1nc(C)n2c(cc3occc32)c1=O (configuration not stated)	-	.	.	.	.	-
Cc1nc(C)c(-c2ccccc2)c(=O)[nH]1	.	-	-	-	-	-
Cc1cccc(N2CCN(S(=O)(=O)c3cc(Br)cc4c3N(C(=O)C3CC3)CC4)CC2C)c1 (configuration not stated)	-	.	.	.	.	-
CC(=O)Nc1cccc(C(=O)/C=C/c2ccc(N(C)C)cc2)c1	-	-	?	-	?	2.7µM
Cc1nc(-c2ccc(Cl)cc2)sc1CCNC(=O)C(=O)Nc1ccc(F)cc1F	.	.	.	.	.	-
COc1cccc(CN2CCc3nc(Nc4ccc5c(c4)OCCO5)ncc3C2)c1	.	.	.	.	.	23.9µM
Cc1ccc(C(=O)NCc2ccc(N(C)C)cc2)cc1NC(=O)c1nsc2ccccc12	.	.	.	.	.	-
Cc1ccccc1CNC(=O)C(=O)NCCC1CCCCN1S(=O)(=O)c1ccccc1 (configuration not stated)	.	-	-	-	-	-
Cc1cccc(/C=N/NC(=O)c2cccc(NC(=O)c3ccccc3)c2)n1	.	-	-	-	-	10.7µM
c1ccc(CSCc2cn3ccsc3n2)cc1	13µM	?	16µM	2.8µM	?	27µM
CCCc1cc(C(=O)Nc2ccccc2SC)no1	?	-	?	?	?	?
CCOC(=O)c1cccc(NC(=O)Cn2c(=O)nc(-c3ccccc3)c3ccccc32)c1	.	.	.	.	.	-
Cc1ccc(/C=c2\sc3nc(-c4ccco4)nn3c2=O)o1	-	-	-	-	-	?
Cc1cc(C)c(S(=O)(=O)Nc2cccc(-c3cn4ccccc4n3)c2)c(C)c1	.	.	.	.	.	9.53µM
Cc1nc2ccc(N=NC3=C(O)CCCC3=O)cc2s1	?	-	?	-	?	11µM
COc1cc2ccccc2cc1C(=O)N1CCN(c2nc3c(F)cc(F)cc3s2)CC1	.	.	.	.	.	-
CC(=O)c1sc(-c2ccccn2)nc1C	.	-	-	-	?	-
SMILES	SMN2 splice up	NPC1 promoter act	ELG1 genotoxic	Rab9 prom act	ELG1 DNA repair	FLuc counter
Cc1sc2nc(C3CCCCC3)nc(SCC(=O)N3CC(=O)Nc4ccccc43)c2c1C	-	-	-	-	-	-
CN(Cc1cccc(F)c1)C(=O)c1ccc(S(=O)(=O)N2CCCCCC2)cc1	.	.	-	.	20.6µM	.
CCOC(=O)c1cc2ccc3ccccc3c2oc1=O	.	-	-	-	-	-
O=C1NCCCCC1NS(=O)(=O)c1ccc(Cl)cc1 (configuration not stated)	.	-	-	-	-	-
Nc1ccc2c(c1)COC2=O	-	-	-	-	?	17µM
COc1ccc(/C=C2\NC(=S)N(CC3CCCO3)C2=O)c(OC)c1 (configuration not stated)	-	-	-	?	-	15µM
N#CCOc1ccc2oc(-c3ccco3)cc(=O)c2c1	-	-	-	-	?	-
O=C(CSc1ncnc2ccccc12)Nc1ccc2c(c1)OCCO2	-	-	-	-	-	16.9µM
COc1cc(C=O)ccc1Oc1ccc(S(=O)(=O)N2CCOCC2)cc1[N+](=O)[O-]	.	.	-	.	-	.
Cc1onc(-c2c(Cl)cccc2Cl)c1/C(N)=N/OC(=O)C1CC1	.	-	-	-	-	-
O=C1CC[C@@]23/C=C/C(=O)NCCCCNCCCNC(=O)/C=C/c4ccc(c2c4)OC3C1 (some centres not stated)	-	.	.	.	.	.
Cc1ccc(/C(N)=N/OC(=O)Cc2cccs2)cc1	-	?	?	?	?	9.5µM
COC(=O)CCN(C(=O)c1c(C)oc2ncnc(N3CCOCC3)c12)c1ccccc1	.	.	.	.	.	-
S=C(c1ccc(-c2ccc(Cl)c(Cl)c2)o1)N1CCOCC1	11µM	2.2µM	6.5µM	1.8µM	?	2.7µM
O=C(NNC(=O)c1cc2ccccc2o1)c1ccc(Cl)cc1	.	-	-	-	-	-
N/C(=N\OC(=O)c1ccc2ccccc2c1)c1ccc(Br)cc1	?	-	-	-	?	-
Cc1cc(C=C2C(=O)c3ccccc3C2=O)c(C)n1C	?	-	?	-	?	3.01µM
CCOc1ccccc1NC(=O)C(CC)n1c(C(=O)OC)cc2occc21 (configuration not stated)	-	.	.	.	.	-
COc1ccc(C(=O)NN/C(=N/S(=O)(=O)c2ccc(C)cc2)c2ccccc2)cc1	.	2.8µM	?	2.5µM	?	5.4µM
COc1ccc(C)cc1NC(=O)c1ccc2c(=O)n3c(nc2c1)CCCCC3	-	-	-	-	?	-
CCC(=O)N1CCc2cc(Br)cc(S(=O)(=O)N(C)c3ccc(OC)cc3)c21	.	-	-	-	?	-
O=C(Nc1ccccc1F)C(=O)Nc1cccc2ccccc12	.	?	?	2.82µM	?	?
Cc1nc2nc(-c3ccccc3)cc(=O)n2[nH]1	?	-	?	-	?	7.6µM
COc1ccc(CNc2cccc3[nH]c(C(F)(F)F)nc23)cc1OC	.	-	-	-	26µM	-
Cc1cccc(N2CCN(C(=O)CCC(=O)N3CC(C)Oc4ccc(C)cc43)CC2C)c1 (configuration not stated)	.	-	-	-	-	-
Cc1cc2nc(N3CCN(C(=O)c4cccs4)CC3)sc2cc1C	.	4µM	-	2.8µM	?	?
